Source: PubChem BioAssay
KB-V1 cytotox: kills drug-selected multidrug resistant KB-V1 cells; KB-V1 MDR cells viability, CellTiter-Glo, 72 h; AID 1347076; 400,000 compounds, 3.4% hits; Potency, µM (doses to about 46.1 µM), hits mostly cytotoxic; further: on the % scale 0 is the no-effect control and ±100 the full control effect; nearly all actives have a fitted effect of over 60% in size
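Cytotoxicity via CellTiter-Glo luminescence after 72 h compound exposure at 37 degrees C. Cells: drug-selected KB-V1 line, DMEM phenol-red free plus 10% FBS. Compounds tested at multiple concentrations; normalized data fitted to concentration-effect curves.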
PINK1 modulator: PINK1 expression modulation; PINK1 immunofluorescence, high-content cytometry, 24 h; Potency, µM (series often up to 76.6 µM), without a hit: at the highest dose activation (PINK1 increase), most hits filed as activators; 410,000 compounds, 0.2% hits; AID 624263; active means well fitted activation curve with a large enough effect; inconclusive means small, poorly fitted or top-dose-only effect; cell line not stated here; further: % of control where 0% means no effect; nearly all actives have a fitted effect of over 65% in size
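Stable cell line treated 24 h with compounds at 5 concentrations (CCCP controls), then fixed and immunostained for PINK1 plus nuclear and cell stains; PINK1 immunofluorescence quantified by laser-scanning microplate cytometry.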
MCF10A rereplic: induces DNA re-replication in MCF 10a normal breast cells. Potency, µM (titrated, usually from 46.1 µM), without a hit: at the highest dose activity, positive = re-replication, most hits filed as activators. MCF 10A DNA re-replication, Hoechst nuclear intensity, 48 h. 350,000 compounds, 2.9% hits; further: % of control where 0% means no effect; nearly all actives have a fitted effect of over 50% in size
KB-3-1 cytotox: KB-3-1 parental cell cytotoxicity; KB-3-1 viability, CellTiter-Glo ATP luminescence, 72 h; Potency, µM (highest dose often 46.1 µM), actives largely listed as cytotoxic; 400,000 compounds, 1.4% hits; AID 1347075; further: on the % scale 0 is the no-effect control and ±100 the full control effect; nearly all actives have a fitted effect of over 60% in size
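Luminescent ATP read-out (CellTiter-Glo) measures survival of drug-naive KB-3-1 cells after 72 h compound exposure at 37 °C. Titration series was screened from lowest to highest concentration, with DMSO vehicle plates as background controls.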
SW480 rerep: DNA re-replication induction in SW480 cells | Potency, µM (series often up to 46.1 µM), inactives show top-dose re-replication activation, usual class: activators | 340,000 compounds, 1.8% hits | SW480 DNA re-replication, Hoechst DNA content imaging, 48 h | AID 624297; further: % of control where 0% means no effect; nearly all actives have a fitted effect of over 55% in size
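Per well, 250 cells were exposed to pinned compound for 48 hr. Nuclear DNA was visualised with Hoechst (40 min, 37 C) and total object intensity recorded by fluorescence scanning.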
PTAP TSG101 blk: blocks PTAP/TSG101 interaction to inhibit HIV-1 budding; Potency, µM (titrated, usually from 115 µM), inactives show at the highest dose activity change, negative = inhibition, most hits filed as inhibitors; Fluorescence polarization, FITC-PTAP peptide / Tsg101 binding; Q99816; AID 493005; 340,000 tested, under 10 active; active means well fitted inhibition curve with a large enough effect in the main read-out, with a control signal flat, not every such curve was filed as active; inconclusive means small, poorly fitted or top-dose-only effect, or effect the other way, or a change in a side signal; inactive means no such curve, though single readings can be large or run the other way; further: % of control where 0% means no effect
Target sequence (Q99816 whole entry, looked up): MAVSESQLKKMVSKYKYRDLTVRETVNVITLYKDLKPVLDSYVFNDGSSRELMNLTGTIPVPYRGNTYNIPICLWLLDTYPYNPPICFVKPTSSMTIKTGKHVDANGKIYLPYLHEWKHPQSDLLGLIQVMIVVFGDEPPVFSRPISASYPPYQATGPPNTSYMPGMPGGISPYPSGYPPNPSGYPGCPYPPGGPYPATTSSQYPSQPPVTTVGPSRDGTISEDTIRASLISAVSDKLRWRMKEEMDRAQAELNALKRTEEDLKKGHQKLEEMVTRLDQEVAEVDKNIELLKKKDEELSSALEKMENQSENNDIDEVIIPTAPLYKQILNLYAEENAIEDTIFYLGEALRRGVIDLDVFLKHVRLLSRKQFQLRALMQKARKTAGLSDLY
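Tsg101 binding domain (10 uM final) was mixed with compound and a FITC-labeled PTAP peptide (50 nM final) in HEPES pH 7.5 buffer with NaCl, Tween 20, EDTA and TCEP; fluorescence polarization was read after 20 min at r.t.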
* = called active by the depositor; [ ] = another dose, or the depositor's remark. Hits are enriched below; roughly 6.8% of the tested compounds scored in any of these assays. Unless noted, the call rests on the fitted dose curve; in most records, active means well fitted curve in the direction sought with a large enough effect; inconclusive means small, poorly fitted or top-dose-only effect, or another doubt; inactive means no such curve, though single readings can be large; an effect the other way counts as inactive or inconclusive. Potency means the concentration at half of the fitted maximal effect.

COc1cc(/C=N/NS(=O)(=O)c2ccccc2)ccc1OS(=O)(=O)c1ccc(C)cc1 was read as KB-V1 cytotox inactive, PINK1 modulator -2%, MCF10A rereplic -7%, KB-3-1 cytotox inactive, SW480 rerep -5% and PTAP TSG101 blk 1%.
`COc1cccc(C2CC(=O)N3CN(c4ccccc4F)CSC3=C2C#N)c1` (stereo not drawn) gave KB-V1 cytotox inactive, PINK1 modulator 3%, MCF10A rereplic 4%, KB-3-1 cytotox inactive, SW480 rerep -7% and PTAP TSG101 blk 1%.
For CCC1(C)Cc2c(sc3nc(NN)n(C)c(=O)c23)CO1 (stereo not drawn) the results were KB-V1 cytotox inconclusive, PINK1 modulator 3%, MCF10A rereplic 21µM*, KB-3-1 cytotox inactive, SW480 rerep inconclusive and PTAP TSG101 blk 1%.
For Cc1ccc(N(CCC#N)C(=O)CCl)cc1C the results were KB-V1 cytotox inconclusive, PINK1 modulator -3%, MCF10A rereplic 23µM*, KB-3-1 cytotox inconclusive, SW480 rerep 7.3µM* and PTAP TSG101 blk -2%.
O=C(Nc1ccc(S(=O)(=O)N2CCCCC2)cc1)C1CCCN(C(=O)c2ccc(Cl)cc2)C1 (stereo not drawn) was read as KB-V1 cytotox inactive, PINK1 modulator 1%, MCF10A rereplic 29%, KB-3-1 cytotox 9.2µM*, SW480 rerep -1% and PTAP TSG101 blk -3%.
`Cc1ccc(NC(=O)CN2C(=O)CSc3ccc(S(=O)(=O)N(C)C)cc32)c(C)c1` gave KB-V1 cytotox inactive, PINK1 modulator -1% and KB-3-1 cytotox inactive.
Cc1c(NC(=O)COC(=O)/C=C/c2ccc(Cl)cc2)c(=O)n(-c2ccccc2)n1C was read as KB-V1 cytotox inactive, PINK1 modulator 1%, MCF10A rereplic 6%[9.22 µM], KB-3-1 cytotox inactive, SW480 rerep -7% and PTAP TSG101 blk 1%.
For Cc1cccc(N(C)S(=O)(=O)c2nnc(NC(=O)C3CCCCC3)s2)c1 the results were PINK1 modulator 0%.
For NC(=S)N/N=C/c1ccc(/C=N/NC(N)=S)cc1 the results were KB-V1 cytotox inactive, PINK1 modulator 0%, MCF10A rereplic inconclusive, KB-3-1 cytotox inactive, SW480 rerep 18µM* and PTAP TSG101 blk -3%.
`N#CC1=C2SCC(O)(c3ccccc3)N2C(=O)CC1c1ccccc1F` (stereo not drawn) gave KB-V1 cytotox inconclusive, PINK1 modulator 9%, MCF10A rereplic 23µM*, KB-3-1 cytotox 9.2µM*, SW480 rerep inconclusive and PTAP TSG101 blk -6%.
Screening CCCc1ccc2oc(C(=O)NCCN3CCCC(O)C3)c(C)c2c1 (stereo not drawn) returned KB-V1 cytotox inactive, PINK1 modulator 0%, MCF10A rereplic inconclusive, KB-3-1 cytotox inactive, SW480 rerep 23µM* and PTAP TSG101 blk -3%.
For O=C(Nc1ccc(Cl)cn1)c1cccc(S(=O)(=O)N2CCOCC2)c1 the results were KB-V1 cytotox 21µM*, PINK1 modulator -3%, MCF10A rereplic -2%, KB-3-1 cytotox inactive, SW480 rerep -1% and PTAP TSG101 blk -8%.
For O=C(c1cnc(N2CCOCC2)c2ccccc12)N1CCN(c2ccc(F)cc2)CC1 the results were KB-V1 cytotox inconclusive, PINK1 modulator -1% and KB-3-1 cytotox inactive.
For CCc1noc(C)c1C(=O)Nc1nc(-c2ccc(NC(C)=O)cc2)cs1 the results were KB-V1 cytotox inconclusive, PINK1 modulator 1%, MCF10A rereplic 19%, KB-3-1 cytotox inactive, SW480 rerep 0% and PTAP TSG101 blk 1%.
`Cc1cc(C)cc(-n2ccn(CC(=O)Nc3ccccc3C(F)(F)F)c(=O)c2=O)c1` gave PINK1 modulator 1%.
Screening CCc1ccc(C2C3=C(CCCC3=O)OC3=C2C(=O)CCC3)cc1 returned KB-V1 cytotox inactive, PINK1 modulator 3%, MCF10A rereplic 4%, KB-3-1 cytotox inactive, SW480 rerep 23% and PTAP TSG101 blk -4%.
Screening CN(Cc1cccc(F)c1)C(=O)c1cccc(S(=O)(=O)N2CCN(Cc3ccccc3)CC2)c1 returned KB-V1 cytotox inconclusive, PINK1 modulator 0%, MCF10A rereplic 13%, KB-3-1 cytotox inconclusive, SW480 rerep -2% and PTAP TSG101 blk -4%.
Cc1ccc(Nc2nc(N)c([N+](=O)[O-])c(NCc3ccccc3)n2)cc1 was read as KB-V1 cytotox inconclusive, PINK1 modulator 1%, MCF10A rereplic inconclusive, KB-3-1 cytotox inactive, SW480 rerep -4% and PTAP TSG101 blk -2%.
Screening COc1ccc(C(=O)NNc2ccccc2)cc1 returned KB-V1 cytotox inactive, PINK1 modulator 4%, MCF10A rereplic 8%, KB-3-1 cytotox inactive, SW480 rerep 2% and PTAP TSG101 blk -1%.
CC(=O)C1=C(S(=O)(=O)c2ccc(C)cc2)CS(=O)(=O)C1 was read as KB-V1 cytotox inactive, PINK1 modulator 11%, MCF10A rereplic 15µM*, KB-3-1 cytotox inconclusive, SW480 rerep 15µM* and PTAP TSG101 blk -3%.
COc1ccc(CNC(=O)CCC2N=C3c4ccccc4N=C(SCc4ccccc4F)N3C2=O)cc1 (stereo not drawn) was read as KB-V1 cytotox inactive, PINK1 modulator 1% and KB-3-1 cytotox inactive.
Cc1cc(/C=C/c2ccnc3ccccc23)ccc1N(C)C was read as KB-V1 cytotox 13µM* and KB-3-1 cytotox 7.3µM*.
`O=C(c1ccc2c(c1)N(Cc1ccc(Cl)cc1)C(=O)c1ccccc1S2(=O)=O)N1CCC(Cc2ccccc2)CC1` gave KB-V1 cytotox inactive, PINK1 modulator 0% and KB-3-1 cytotox inactive.
`O=S(=O)([N-]c1nc2ccccc2nc1-n1cc[n+](Cc2ccccc2)c1)c1ccc(Cl)cc1` gave KB-V1 cytotox inactive, PINK1 modulator 12%, MCF10A rereplic 18µM*, KB-3-1 cytotox inactive, SW480 rerep 18µM* and PTAP TSG101 blk -1%.
Screening CC1Cc2nc(SCC(=O)Nc3ccc(F)cc3)n(C)c(=O)c2S1 (stereo not drawn) returned KB-V1 cytotox 4.1µM*, PINK1 modulator 0%, MCF10A rereplic 1%, KB-3-1 cytotox inactive, SW480 rerep -2% and PTAP TSG101 blk -9%.
